Laboratory results published in the supplement of paper PMC6555819.

What follows are sequences tested on RARb homodimer (NR concentration 270 nM) (assay: PBM binding z-score (relative to random genomic background probes); higher = stronger binding; sequences stand for … in GC…GCGATTGACAGCGTAGAATGAAGG).
Outline: (§1)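 Custom Agilent 4×180K protein-binding microarrays carried double-stranded probes. Their 34-nt variable regions held direct-repeat seeds, single-nucleotide variants, half-site ablations and random human genomic background sequences. Arrays were incubated 1 h with ligand-free nuclear receptor dimers in PBS pH 7.4, 2% milk, 0.02% Triton X-100, 1 mM DTT, 0.2 mg/mL BSA and 0.4 mg/ml salmon testes DNA. Antibodies against each partner (one per run) detected binding, and scanned fluorescence was regression-normalized. Binding z-scores use random background probes as reference.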

| Sequence | PBM binding z-score |
| --- | --- |
| CCTACAGGGTCAGCTAGGCCAGAGTAGGGACGGC | 3.06 |
| GTATCAAGGTGAATAGGTCGTTGATGAGTAGGCG | 1.83 |
| TATACAGGGTCAAAGGCCGGAGTACGAATGTCGA | 3.45 |
| CCTCGGAGGACAGAACGTCAGAGCTGTCCGCTTT | -0.587 |
| ATCTCTAGGTAAGACCCAGTTCAGTGAAGAACGC | 0.62 |
| ACTTACGGGTCAACGAGGGTATAGCACGCGTATA | 3.24 |
| TAGCGTAGGTCAGATCGGGCCAGTATACGCTATA | 1.87 |
| GCTTACGGGTAAAAGGTTATAGCATGAATAGAAT | 1.59 |
| TCTATTAGTTGACGGGCAACCGACGAGTCCGTTT | -0.1 |
| CCCAGCAGGCCAGGGTCACTCAAGCATTTCGCTT | 2.82 |
| CGTCCCAGGTCAGAGAGGTCAGTGAATGCCGAGT | 4.89 |
| ACTAGCAAGCCAAGGGTCACTCAAGATTAGTCCG | 3.62 |
| CAGACTGGGGCATAAGGTTACCATAAGCCAGCCC | 1.78 |
| AGAACGAGGGCTATGAGTTGATAGCACGGGTGGC | -0.36 |
| GCTTGTAGATCAAGGTTAAGATAGACTAAGCTAA | 0.293 |
| CCTAGCAGGCCAGGGTCACTCAAGCATTTCGCTT | 2.82 |
| ATCTCTAGGCAAAAGTTCAGTGAATCCCGAGGAT | 2.4 |
| ATCTCTAGGTAAAGATAGTTCAGAGAATGCAAAT | 0.692 |
| CAAACTAGGTCACGGAAGGTCAAAGTCGAATGAC | 5.47 |
| ATATGTAGGTTACGGGTCATTCAGGTTGGTTCGC | 3.24 |

| Sequence | PBM binding z-score |
| --- | --- |
| ATCTCTAGCTAACAAGTTCAGTGAAAGAGAGGAC | 1.31 |
| ACAGACAGGTGAGTTAAGGTAACTCAGCTGGACG | -0.0673 |
| CAAACTAGTTCAAAGGTCAAAGTCGAGCCAACCA | 4.9 |
| ACTTACGGGTCAACGAGCTTATAGCACGCGTATA | 2.92 |
| CCGACTGGGGCATAAGGTTAGCATAAGCCAGCCC | 1.26 |
| CCGACTGGGGCATAAGGTTACCATGAGCCAGCCC | 1.89 |
| ATATGTAGATTATCGGGTCATTCAGTTTGCGCAT | 2.3 |
| GATACAGGGTCAAGGCCCGAGTACGCGTATTGAT | 3.19 |
| ACTAGGAGGCCAAGTTTGGGTCACTCAAACAAAG | 2.66 |
| GCTCGGAGGACAACGTCAGAGCTTTGTCCGTAGA | -0.35 |
| TTAGCAAGGTGAAAGGTCGTTGATGCACGCCTTG | 2.23 |
| ATCGAAATGTCGACGAGGTGAGTATACACCGTTT | 0.224 |
| CGTCCAAGGTGAGAGAGGTCAGTGAATGCCGAGT | 4.13 |
| CCTGCTAGGTCAATCGTCAGCTAAAGCAGCTCGC | 2.83 |
| GCTTGTAGGTCAAGGTTAAGAAAGACTAAGCTAA | 3.22 |
| TCTGCTAGGTGAACGATGGTCAGCTAATCTGCTA | 0.159 |
| CGAACTAGGTCATTGACTGGACAGTGAATAGTAA | 2.56 |
| TCCTATAGGTAAAGGTGAAAGTCGAACGATATGA | 1.42 |
| CCAGACAGGTGGGAAGGTAACTCAGCCTCGATTA | 0.465 |
| CCTACTGGGCCATTCAGAGGTCATAGATCATATG | 3.97 |

The sequences below were run on RARg:RXRa (NR concentration 270 nM, RXRa partner concentration 90 nM) in the same assay as above.
Outline: as §1

| Sequence | PBM binding z-score |
| --- | --- |
| CCTACAGGGTCAGCTAGGCCAGAGTAGGGACGGC | 4.32 |
| GTATCAAGGTGAATAGGTCGTTGATGAGTAGGCG | 2.77 |
| TATACAGGGTCAAAGGCCGGAGTACGAATGTCGA | 5.49 |
| CCTCGGAGGACAGAACGTCAGAGCTGTCCGCTTT | -0.462 |
| ATCTCTAGGTAAGACCCAGTTCAGTGAAGAACGC | 0.282 |
| ACTTACGGGTCAACGAGGGTATAGCACGCGTATA | 5.55 |
| TAGCGTAGGTCAGATCGGGCCAGTATACGCTATA | 2.85 |
| GCTTACGGGTAAAAGGTTATAGCATGAATAGAAT | 2.68 |
| TCTATTAGTTGACGGGCAACCGACGAGTCCGTTT | 0.0549 |
| CCCAGCAGGCCAGGGTCACTCAAGCATTTCGCTT | 3.02 |
| CGTCCCAGGTCAGAGAGGTCAGTGAATGCCGAGT | 5.03 |
| ACTAGCAAGCCAAGGGTCACTCAAGATTAGTCCG | 3.45 |
| CAGACTGGGGCATAAGGTTACCATAAGCCAGCCC | 1.9 |
| AGAACGAGGGCTATGAGTTGATAGCACGGGTGGC | -0.0451 |
| GCTTGTAGATCAAGGTTAAGATAGACTAAGCTAA | 0.611 |
| CCTAGCAGGCCAGGGTCACTCAAGCATTTCGCTT | 3.21 |
| ATCTCTAGGCAAAAGTTCAGTGAATCCCGAGGAT | 1.66 |
| ATCTCTAGGTAAAGATAGTTCAGAGAATGCAAAT | 0.65 |
| CAAACTAGGTCACGGAAGGTCAAAGTCGAATGAC | 7.13 |
| ATATGTAGGTTACGGGTCATTCAGGTTGGTTCGC | 3.35 |

| Sequence | PBM binding z-score |
| --- | --- |
| ATCTCTAGCTAACAAGTTCAGTGAAAGAGAGGAC | 0.734 |
| ACAGACAGGTGAGTTAAGGTAACTCAGCTGGACG | 0.439 |
| CAAACTAGTTCAAAGGTCAAAGTCGAGCCAACCA | 7.49 |
| ACTTACGGGTCAACGAGCTTATAGCACGCGTATA | 5.34 |
| CCGACTGGGGCATAAGGTTAGCATAAGCCAGCCC | 0.672 |
| CCGACTGGGGCATAAGGTTACCATGAGCCAGCCC | 1.81 |
| ATATGTAGATTATCGGGTCATTCAGTTTGCGCAT | 1.94 |
| GATACAGGGTCAAGGCCCGAGTACGCGTATTGAT | 5.42 |
| ACTAGGAGGCCAAGTTTGGGTCACTCAAACAAAG | 3.46 |
| GCTCGGAGGACAACGTCAGAGCTTTGTCCGTAGA | -0.399 |
| TTAGCAAGGTGAAAGGTCGTTGATGCACGCCTTG | 4.16 |
| ATCGAAATGTCGACGAGGTGAGTATACACCGTTT | 0.712 |
| CGTCCAAGGTGAGAGAGGTCAGTGAATGCCGAGT | 3.38 |
| CCTGCTAGGTCAATCGTCAGCTAAAGCAGCTCGC | 3.59 |
| GCTTGTAGGTCAAGGTTAAGAAAGACTAAGCTAA | 4.98 |
| TCTGCTAGGTGAACGATGGTCAGCTAATCTGCTA | 0.144 |
| CGAACTAGGTCATTGACTGGACAGTGAATAGTAA | 3.72 |
| TCCTATAGGTAAAGGTGAAAGTCGAACGATATGA | 1.47 |
| CCAGACAGGTGGGAAGGTAACTCAGCCTCGATTA | -0.192 |
| CCTACTGGGCCATTCAGAGGTCATAGATCATATG | 4.15 |
